Screens from PubChem BioAssay.
JMJD2E inh – inhibitors of human JMJD2E histone demethylase; Potency, µM (doses to about 57.1 µM), most hits filed as inhibitors; B2RXH2; JMJD2E catalytic domain, FDH-coupled NADH fluorescence (FDH is formaldehyde dehydrogenase); hit rate 1.6% among 230,000; active = well fitted inhibition curve with a large enough effect, not every such curve was filed as active; inconclusive = small, poorly fitted or top-dose-only effect, or another doubt; inactive = no such curve, though single readings can be large or run the other way; note: nearly all actives have a fitted effect of over 50% in size
RECQ1 inh-1 – inhibitors of human RECQ1 DNA helicase; RECQ1 DNA unwinding, red fluorescence kinetic read; Potency, µM (doses to about 57.3 µM), most hits filed as inhibitors; hit rate 0.54% among 240,000; note: nearly all actives have a fitted effect of over 30% in size
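50 nM RECQ1T1 preincubated 15 min with compound in Tris pH 8.0 buffer with MgCl2, DTT, Tween-20 and 2.5 ug/ml poly(dI-dC); started with 200 nM TAMRA/BHQ-2 forked duplex and 2 mM ATP. Unwinding read as fluorescence (525/598 nm), two reads 2 h apart.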
BLM helicase inh – blocks DNA unwinding by human BLM helicase. recombinant BLM DNA unwinding, fluorescence dequenching. Potency, µM (top dose mostly 56.1 µM), hits mostly inhibitors. hit rate 0.2% among 350,000; note: nearly all actives have a fitted effect of over 35% in size
APE1 inh – blocks human APE1 abasic DNA cleavage; hit rate 0.35% among 350,000; P27695; Potency, µM (series often up to 65.8 µM), usual class: inhibitors; AID 2517; recombinant APE1, TAMRA/BHQ-2 abasic DNA cleavage fluorescence; note: nearly all actives have a fitted effect of over 55% in size
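Compound pre-exposure to 0.75 nM APE1, 15 min at ambient temperature. Reaction initiated with 50 nM TAMRA/BHQ-2 THF substrate, read immediately in kinetic mode, 525 nm excitation, 598 nm emission.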
L3MBTL1 inh – inhibitors of human L3MBTL1 | hit rate 0.66% among 230,000 | AID 485360 | Potency, µM (top dose mostly 57.1 µM), actives largely listed as inhibitors | Q9Y468 | AlphaScreen L3MBTL1–H3K9me1 peptide binding; note: nearly all actives have a fitted effect of over 60% in size
Target sequence (Q9Y468 whole entry, looked up): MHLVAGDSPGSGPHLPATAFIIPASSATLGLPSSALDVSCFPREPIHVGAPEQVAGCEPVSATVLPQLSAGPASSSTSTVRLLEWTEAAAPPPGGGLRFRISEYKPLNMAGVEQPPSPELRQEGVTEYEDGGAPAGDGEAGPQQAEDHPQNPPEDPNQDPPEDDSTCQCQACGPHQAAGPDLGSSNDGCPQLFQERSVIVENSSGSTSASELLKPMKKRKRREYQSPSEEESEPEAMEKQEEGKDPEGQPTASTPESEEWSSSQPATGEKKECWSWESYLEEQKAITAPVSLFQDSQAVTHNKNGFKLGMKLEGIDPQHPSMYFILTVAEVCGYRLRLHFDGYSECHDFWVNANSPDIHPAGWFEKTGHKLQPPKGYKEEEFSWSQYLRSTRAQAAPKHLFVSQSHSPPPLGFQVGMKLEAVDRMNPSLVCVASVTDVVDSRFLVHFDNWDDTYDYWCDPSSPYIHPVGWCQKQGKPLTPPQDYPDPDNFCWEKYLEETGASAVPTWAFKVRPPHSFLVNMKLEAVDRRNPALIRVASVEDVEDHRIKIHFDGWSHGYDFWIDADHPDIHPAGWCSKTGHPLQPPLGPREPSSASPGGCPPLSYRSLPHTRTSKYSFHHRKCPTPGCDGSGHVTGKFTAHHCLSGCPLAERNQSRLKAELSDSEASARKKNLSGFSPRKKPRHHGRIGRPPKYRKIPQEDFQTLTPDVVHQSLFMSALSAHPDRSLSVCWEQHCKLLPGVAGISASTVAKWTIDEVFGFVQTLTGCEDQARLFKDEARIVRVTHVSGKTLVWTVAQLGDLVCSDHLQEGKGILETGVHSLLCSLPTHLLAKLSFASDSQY
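L3MBTL1 50 nM + b-AHA-H3(1-15)K9me1 75 nM, 30 min RT; compound added, 30 min RT; streptavidin donor/Ni-chelate acceptor beads 10 ug/mL each final, 30 min RT dark; AlphaScreen read.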
RECQ1 conf – confirmation of human RECQ1 helicase inhibitors | RECQ1 helicase DNA unwinding, fluorescence | AID 2708 | Potency, µM (doses to about 229 µM), actives largely listed as inhibitors | shares compounds with RECQ1 inh-1 | hit rate 28% among 610; note: nearly all actives have a fitted effect of over 45% in size
ADP FP counter – counter-screen for RECQ1 inhibitors: ADP displacement; shares compounds with RECQ1 inh-1; ADP fluorescence polarization displacement counterscreen; Potency, µM (titrated, usually from 228 µM), actives largely listed as inhibitors; hit rate 27% among 530; AID 2711; note: nearly all actives have a fitted effect of over 45% in size
RECQ1 inh-2 – blocks human RECQ1 DNA unwinding; shares compounds with RECQ1 inh-1; recombinant RECQ1 DNA unwinding, red fluorescence; Potency, µM (doses to about 119 µM), hits mostly inhibitors; hit rate 15% among 1,100; AID 504841; note: nearly all actives have a fitted effect of over 50% in size
Hits are given with their value; - = inactive; ? = inconclusive; . = not tested or not shown; [ ] = dose if it differs, or a comment. The sample as a whole holds a higher share of hits than the screen did. Unless noted, calls come from the whole dose curve; as a rule, active = well fitted curve in the direction sought with a large enough effect; inconclusive = small, poorly fitted or top-dose-only effect, or another doubt; inactive = no such curve, though single readings can be large; an effect the other way counts as inactive or inconclusive.

SMILES	JMJD2E inh	RECQ1 inh-1	BLM helicase inh	APE1 inh	L3MBTL1 inh	RECQ1 inh-2	others
O=C(c1cc(F)c(F)cc1Cl)N1CCCc2ccccc21	.	.	-	-	-	.
COc1ccccc1-c1nnc2n1N=C(c1ccc(O)c(O)c1)CS2	25.1µM	31.6µM	-	?	-	?
O=C1NC(=Nc2ccc(O)cc2)S/C1=C/c1ccco1	-	-	-	?	.	.
CCOC(=O)Cc1cc(=O)n(-c2nc3ccccc3s2)[nH]1	?	?	-	?	28.2µM	-
COC(=O)c1cc(Br)c(=O)n(Cc2ccco2)c1	-	-	-	-	-	.
O=C(Nc1ccc(NC(=O)c2cccs2)cc1)c1ccc(Br)o1	-	?	-	?	.	?
Cn1c(=O)cc2c3c(c(N4CCCCC4)ccc31)C(=O)c1ccccc1-2	-	-	-	-	?	.
CCN(CC)S(=O)(=O)c1ccc(C(=O)NC(=S)N(CCC#N)Cc2cccnc2)cc1	-	-	-	-	-	.	RECQ1 conf=-;ADP FP counter=-
COc1cc(N2CCCC2)c(OC)cc1/C=C(/C#N)c1cccc(F)c1	-	3.98µM	-	-	.	.	RECQ1 conf=?;ADP FP counter=?
COCCCNC(=O)c1cc2c(=O)oc3ccc(C)cc3c2s1	.	.	-	.	.	.
CN(C)c1ccnc(SCc2ccccc2Cl)c1C#N	-	-	-	-	-	.
O=C1Cc2ccccc2C(=O)N1OCc1ccc(Cl)cc1Cl	-	-	-	-	-	.
CC(=O)Nc1ccc(Nc2nc(Nc3ccc(Cl)cc3)nc(N3CCOCC3)n2)cc1	.	.	.	.	.	.	RECQ1 conf=-
Cc1ccc(NC(=O)CN2C(=O)S/C(=C\c3cc(C)n(-c4ccc(C(=O)O)cc4)c3C)C2=O)cc1	?	?	-	-	-	?
COC(=O)C1=CC(C(=O)c2cccs2)=NN(c2ccc(OC)cc2)C1C(=O)OC (centres undefined)	-	?	-	-	?	79.4µM
CC1(OC(=O)c2cnc3ccccc3n2)C(=O)C=C2C=C(C3CC3)OC=C2C1=O (centres undefined)	-	12.6µM	-	-	.	-
O=C(CSc1nccn1Cc1ccc(Cl)cc1)Nc1nc2ccccc2s1	.	.	-	.	.	.
C=CCn1c(SCC(=O)N2c3ccccc3Sc3ccccc32)nnc1-c1ccco1	-	-	-	-	-	.	RECQ1 conf=-;ADP FP counter=-
Cn1c(Cn2nnc3ccccc32)nnc1SCC(=O)N1c2ccccc2CCc2ccccc21	-	-	-	?	-	.
COc1ccc(CC(=O)Nc2ccc(C(=O)Nc3ccccc3C(=O)O)cc2)cc1OC	-	-	-	-	-	.	RECQ1 conf=-;ADP FP counter=-
CN1CCN(NC(=O)c2cccc3ccccc23)CC1	-	-	-	-	-	.
CCOc1ccccc1N1CCN(C(=O)C2c3ccccc3Oc3ccccc32)CC1	-	-	-	-	-	.
O=C(C1CCCCC1)N(Cc1nc2sc3c(c2c(=O)[nH]1)CCCC3)Cc1cccs1	?	-	-	-	-	.
O=C(CN1N=C(c2ccccc2)CCC1=O)NCc1cccs1	-	-	-	-	-	.
Nn1cnnc1N/N=C\c1ccc(-c2ccccc2[N+](=O)[O-])o1	4.5µM	4.5µM	-	-	-	.	RECQ1 conf=-
SMILES	JMJD2E inh	RECQ1 inh-1	BLM helicase inh	APE1 inh	L3MBTL1 inh	RECQ1 inh-2	others
Cc1ccc(C(=O)CSc2nnnn2Cc2ccccc2)cc1C	-	?	-	-	.	-
COC(=O)c1cn(C)c2ccc(S(=O)(=O)N3CCCC3)cc2c1=O	-	?	-	-	-	-
CCOc1ccccc1NC(=O)c1c(NC(=O)C(C)Oc2cccc(Cl)c2)sc2c1CCCCC2 (centres undefined)	.	.	-	.	.	.
CCc1ccccc1NC(=O)c1ccc(CN2C(=O)CCn3nc(C)cc32)cc1	.	.	-	.	.	.
CCn1c(N2CCN(Cc3ccc([N+](=O)[O-])cc3)CC2)nc2ccccc21	.	.	-	-	-	.
Cc1cccc(NC(=O)CSc2nnc(-c3ccco3)n2CC2CCCO2)n1 (centres undefined)	-	-	-	-	-	.
O=C(COCc1cc(-c2cccs2)on1)NCc1ccccc1Cl	.	.	-	.	.	.
Cc1nnc(SCCn2c(N3CCN(C)CC3)nc3c2c(=O)n(C)c(=O)n3C)s1	-	-	-	-	.	.
COc1cc2[nH]c3c(N4CCN(c5ccccn5)CC4)ncnc3c2cc1OC	?	?	-	?	-	?
COc1ccc(NC(=O)CSc2nc3ccsc3c(=O)n2CCCCCC(=O)O)cc1	-	-	-	-	.	.	RECQ1 conf=?;ADP FP counter=-
O=c1[nH]c2ccccc2nc1/C=C/c1ccccc1	?	-	-	-	-	.
C=CCn1c(SCC(=O)NCc2ccccc2)nnc1-c1ccccc1O	-	-	-	-	-	.	RECQ1 conf=-;ADP FP counter=-
Cc1cc(C)c2c(c1)/C(=N/Nc1ccc(S(N)(=O)=O)cc1[N+](=O)[O-])CCC2	-	-	-	-	-	.
Cc1ccc(NC(=O)c2ccc(OCc3c(C)noc3C)cc2)cc1	-	-	-	-	-	.	RECQ1 conf=-;ADP FP counter=50.1µM
c1csc(Cc2nn3c(-c4ccncc4)nnc3s2)c1	-	10µM	-	?	?	-	ADP FP counter=-
Cn1c(CNC(=O)c2ccco2)nnc1SCC(=O)N1c2ccccc2Sc2ccccc21	-	-	-	-	.	.	RECQ1 conf=-;ADP FP counter=-
COc1cccc(C(=O)N(Cc2cc3cc(C)ccc3[nH]c2=O)C(C)C)c1	?	?	-	-	-	-
CCc1ccc(N2C(=O)CN(Cc3sccc3C)C2=S)cc1	-	1.58µM	-	-	.	-	RECQ1 conf=-;ADP FP counter=-
CN(C(=O)CSc1nc2ccc(NC(=O)c3ccccc3)cc2s1)c1ccccc1	.	.	-	.	.	.
Cc1cc(C(=O)O)ccc1-n1c(C)cc(/C=C2\SC(=O)NC2=O)c1C	.	.	-	-	-	.
Nc1cccc(CCc2ccncc2)c1	.	.	-	-	-	.
c1ccc(Cc2nnc3sc(-c4ccco4)nn23)cc1	-	?	-	-	-	?
O=c1cc(-c2ccccc2)nc(N2CCN(Cc3ccc4c(c3)OCO4)CC2)[nH]1	-	-	-	-	.	.
O=c1cc(-c2ccccc2O)oc2cc(O)cc(O)c12	-	-	-	-	.	.
C/C=C/c1ccc(OCC(=O)O)c(OC)c1	-	-	-	-	-	.
CC(C)(C)C(=O)OCCNc1nc(-c2ccccc2)nc2ccccc12	-	7.9µM	-	-	-	-	RECQ1 conf=-
S=c1[nH]nc(-c2ccccc2)n1/N=C/C=C/c1ccco1	-	-	-	-	?	.
CC(=O)Oc1ccc(C(=O)Nc2ccc3c(c2)C(=O)N(CCC(=O)O)C3=O)cc1	?	-	-	-	.	.	RECQ1 conf=?;ADP FP counter=?
CC(=O)c1cccc(S(=O)(=O)N2CCCC(c3nc(-c4ccc(C)o4)no3)C2)c1 (centres undefined)	-	?	-	-	-	-
